Reference: PubChem BioAssay (Tox21)
Results filed as inconclusive are left out. Entries that show only a call come without a potency. The source made the active and inactive calls. The call rests on the fitted dose curve; in most records, active means well fitted cell-killing curve with a large enough effect in the repeat runs; inconclusive means weak or mixed curves, or effect the other way; inactive means flat fitted curve, though single readings scatter.

experiment: cAMP Responsive Elements (CRE) small molecule antagonists, cell-based qHTS assay: qHTS cell viability counter screen (AID 2060913); conditions: CRE-bla HEK293T viability, CellTiter-Glo luminescence, 5 h; series mostly up to 92.4 µM; further: nearly all actives have a fitted effect of over 40% in size
In short: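 CRE-bla HEK293T cells were seeded in assay medium with 10% dialyzed FBS, incubated 18 hrs at 37 C, then exposed to compounds plus 0.25 uM final NKH477 for 3 hrs. Viability was read by CellTiter-Glo luminescence after 30 min, in the same wells.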
Potency means the concentration at half of the fitted maximal effect.

| SMILES | Potency |
| --- | --- |
| O=C(Nc1ccccc1)N(Cc1ccc(Cl)cc1)C1CCCC1 | inactive |
| CC(C)C(Nc1ccc(C(F)(F)F)cc1Cl)C(=O)OC(C#N)c1cccc(Oc2ccccc2)c1 (stereo unspecified) | inactive |
| CCCCOC(=O)[C@@H](C)Oc1ccc(Oc2ccc(C#N)cc2F)cc1 | inactive |
| O=S1OCC2C(CO1)C1(Cl)C(Cl)=C(Cl)C2(Cl)C1(Cl)Cl (stereo unspecified) | 61.1 µM (active) |
| CCOc1nc(F)cc2nc(S(=O)(=O)Nc3c(Cl)cccc3Cl)nn12 | inactive |
| CCN1CCC2(CC1)COc1cc3c(cc12)N(C(=O)c1ccc(-c2ccc(-c4nnc(C)o4)cc2C)cc1)CC3 | 56.4 µM (active) |
| ClCCOCOCCCl | inactive |
| CN | inactive |
| OC(c1ccc(Cl)cc1)(c1ccc(Cl)cc1)c1cccnc1 | inactive |
| CN1CC[C@]23c4c5ccc(O)c4O[C@H]2[C@@H](O)C=C[C@H]3[C@H]1C5 | inactive |
| Cc1cccc(C)c1NC1=NCCCS1 | inactive |
| COC(=O)Cc1ccccc1 | inactive |
| Cc1cc(C(C)(C)c2ccc(O)c(C)c2)ccc1O | inactive |
| N#CN=C1SCCN1Cc1ccc(Cl)nc1 | inactive |
| CC(C)(C)c1ccccc1O | inactive |
| O=C(Cl)/C=C/C(=O)Cl | inactive |
